Bioassay records from PubChem BioAssay.
TDP1 block: qHTS Assay for Inhibitors of Tyrosyl-DNA Phosphodiesterase (TDP1). 0.28% of 350,000 active. recombinant TDP1, AlphaScreen DNA substrate cleavage. Potency, µM (titrated, usually from 130 µM), for inactives: at the top dose activity change, negative = inhibition, most hits filed as inhibitors; note: % is set by controls: 0 for no effect and ±100 for the full control effect; nearly all actives have a fitted effect of over 40% in size
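Recombinant human Tdp1 (E. coli-expressed, 1 nM final) preincubated with compounds 15 min at room temperature, then 5'-biotin/3'-phosphotyrosine-FITC DNA substrate (15 nM final) added for 5 min. AlphaScreen beads (10 ug/ml final) added 10 min; cleavage lowers signal.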
JMJD2A Tudor: qHTS Assay for Inhibitors of JMJD2A-Tudor Domain; Potency, µM (titrated, usually from 114 µM), for inactives: at the top dose activity change, negative = inhibition, actives largely listed as inhibitors; AlphaScreen JMJD2A-Tudor / H3K4me3 peptide binding; 4.4% of 390,000 active; AID 504339, 2011; note: % is set by controls: 0 for no effect and ±100 for the full control effect; nearly all actives have a fitted effect of over 50% in size
Sfp inh: qHTS Assay for Inhibitors of Bacillus subtilis Sfp phosphopantetheinyl transferase (PPTase). 4'-phosphopantetheinyl transferase ffp (Bacillus subtilis), Q9F4F7. Biochemical Sfp PPTase activity, qHTS. Potency, µM, for the others: largest response in the series, negative = inhibition, actives largely listed as inhibitors. 3.5% of 310,000 active. AID 1490, 2009;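 note: the enzyme is Sfp with the accession as filed and its product quenches rhodamine fluorescence; 0% = enzyme reaction without inhibitor and -100% = no enzyme wells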
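Sfp 15 nM + cpd, 15 min RT; start w/ rhodamine-CoA 5 uM, BHQ-2-YbbR 12.5 uM (final); 50 mM Hepes pH 7.6, 10 mM MgCl2, 0.01% NP-40, 0.01% BSA; read 525/598 nm at 0 and 30 min.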
BAZ2B block: qHTS Assay for Inhibitors of BAZ2B; AID 504333, 2011; 4.4% of 360,000 active; Bromodomain adjacent to zinc finger domain protein 2B (Homo sapiens), Q9UIF8; Potency, µM (highest dose often 114 µM), without a hit: at the top dose activity change, negative = inhibition, most hits filed as inhibitors; AlphaScreen BAZ2B-H3K14Ac peptide displacement; note: % is set by controls: 0 for no effect and ±100 for the full control effect; nearly all actives have a fitted effect of over 60% in size
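Multi-concentration screen (max 110 uM) measuring displacement of acetylated histone H3 peptide from BAZ2B by AlphaScreen, using 50 nM protein, 50 nM peptide and 10 ug/mL streptavidin donor plus Ni-chelate acceptor beads.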
HP1b binding inh: HTS for Inhibitors of HP1-beta Chromodomain Interactions with Methylated Histone Tails. Potency, µM (titrated, usually from 114 µM), for the others: top-dose activity change, negative = inhibition, hits mostly inhibitors. AlphaScreen HP1-beta / biotin-H3K9me3 peptide binding. 0.56% of 390,000 active; note: nearly all actives have a fitted effect of over 70% in size
Target sequence (P83916 whole entry, looked up): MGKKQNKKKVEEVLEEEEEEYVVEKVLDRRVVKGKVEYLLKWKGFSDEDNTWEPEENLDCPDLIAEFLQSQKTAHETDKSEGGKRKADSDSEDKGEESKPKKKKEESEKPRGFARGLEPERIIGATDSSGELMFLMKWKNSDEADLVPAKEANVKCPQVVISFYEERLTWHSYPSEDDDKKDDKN
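AlphaScreen: HP1-beta (50 nM) preformed 30 min with biotin-H3(1-18)K9me3 peptide (50 nM) in PBS pH 7.4, 0.01% Tween-20. Compound added for 30 min at RT, then streptavidin donor/nickel chelate acceptor beads (10 ug/mL) for 30 min.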
G9a block: qHTS Assay for Inhibitors of Histone Lysine Methyltransferase G9a; Histone-lysine N-methyltransferase EHMT2 (Homo sapiens), Q96KQ7; G9a H3K9 monomethylation, AlphaScreen, 2 h; Potency, µM (top dose mostly 102 µM), for inactives: at the top dose activity, negative = inhibition, usual class: inhibitors; 8.8% of 350,000 active; note: % is set by controls: 0 for no effect and ±100 for the full control effect; nearly all actives have a fitted effect of over 75% in size
Target sequence (Q96KQ7 913-1193 limits assumed): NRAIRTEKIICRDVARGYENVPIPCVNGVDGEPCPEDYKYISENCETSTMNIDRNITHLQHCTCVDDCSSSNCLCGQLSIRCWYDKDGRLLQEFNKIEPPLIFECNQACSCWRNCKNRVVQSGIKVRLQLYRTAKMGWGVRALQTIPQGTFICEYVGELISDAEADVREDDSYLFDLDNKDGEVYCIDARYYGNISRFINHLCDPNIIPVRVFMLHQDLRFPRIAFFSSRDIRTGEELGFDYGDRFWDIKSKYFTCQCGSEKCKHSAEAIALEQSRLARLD
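Quantitative HTS format: methyltransferase activity on a biotin-tagged H3K9 peptide is measured by AlphaScreen, using a rabbit anti-monomethyl-H3K9 antibody with streptavidin donor and anti-IgG acceptor beads. Final levels are 20 nM enzyme, 500 nM peptide, 20 uM SAM; 2 h RT.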
An asterisk follows results filed as active; ? = inconclusive; . = no result given; [ ] = remark or other dose. An excerpt weighted towards active compounds, which were near 12% of everything screened. Calls come from the whole dose curve; as a rule, active = well fitted curve in the direction sought with a large enough effect; inconclusive = small, poorly fitted or top-dose-only effect, or another doubt; inactive = no such curve, though single readings can be large; an effect the other way counts as inactive or inconclusive. Potency is the fitted concentration of half-maximal effect.

SMILES | TDP1 block | JMJD2A Tudor | Sfp inh | BAZ2B block | HP1b binding inh | G9a block
C=CCNCCCOc1ccc(C(C)(C)c2ccccc2)cc1 | 3.2% | 1.58µM* | -65.4% | 39.8µM* | ? | 10µM*
CN(C)S(=O)(=O)c1ccc(NC(=O)CSc2nnnn2C)cc1 | 3.1% | -14.0% | ? | -16.8% | 14.0% | 31.6µM*
COc1ccc(-n2c(Cc3cccn3C)nnc2SCC(=O)Nc2ccc(C)c(Cl)c2)cc1 | 0.0% | ? | -5.9% | ? | -8.4% | 44.7µM*
COc1ccc(CCNS(=O)(=O)c2ccc(N3CCCCS3(=O)=O)cc2)cc1OC | 11.2% | 4.6% | . | -2.6% | 28.6% | 14.9%[59 µM]
O=P(C(=NCCO)NO)(N1CCOCC1)N1CCOCC1 | . | -11.6% | 21.2% | 6.2% | 20.4% | 0.0%[0.501 µM]
Cc1onc(-c2c(F)cccc2Cl)c1C(=O)Nc1sc2c(c1C(N)=O)CCC2 | 4.0% | -8.8% | -6.8% | 1.7% | 2.6% | 50.1µM*
CCC(=O)Nc1ccc(C(=O)COC(=O)CCN2C(=O)C3CC=CCC3C2=O)cc1 (configuration not stated) | -2.0% | -23.5% | . | 12.7% | -10.1% | 50.1µM*
COc1cc(OC)c2c(-c3ccccc3)cc(=O)oc2c1C(CCN1CCN(c2ccccc2)CC1)c1ccc(N(C)C)cc1 (configuration not stated) | 24.4% | 4.47µM* | 1.1% | 4.47µM* | ? | ?
CN1C(=O)/C(=C/c2cccc([N+](=O)[O-])c2)C(=O)N1c1ccccc1 | . | ? | 50.1µM* | -34.0% | 3.3% | 14.1µM*
COc1ccccc1NS(=O)(=O)c1cccc(NC(=O)c2ccc3ccccc3n2)c1 | 7.0% | -6.9% | 8.5% | 9.1% | 34.1% | ?
C=CCO/N=C/C1C(=O)CC(C)(C)CC1=O | 1.9% | 10µM* | ? | ? | 0.8% | 35.5µM*
c1ccc(-c2nc(-c3ccccn3)no2)cc1 | 3.3%[56.1 µM] | -8.0% | -5.6% | 6.8% | 11.4% | -1.5%[59 µM]
COc1ccc(CC(C)N2CCN(Cc3ccccc3)CC2)c(OC)c1 (configuration not stated) | 2.8% | ? | 6.5% | -32.4% | 28.1% | -50.7%[59 µM]
Cc1ccc(C(=O)O)cc1NS(=O)(=O)c1ccc2c(c1)oc(=O)n2C | . | -2.1% | 9.1% | -12.1% | 28.5% | -1.3%
Cc1ccccc1Cc1c(C)nc2nc(SCC(=O)NCCc3ccc(Cl)cc3)nn2c1C | 2.9% | -16.4% | . | -16.5% | 29.9% | -30.8%[59 µM]
N#CCC(=O)N/N=C/c1c(-c2ccccc2)n(-c2ccccc2)c2ccccc12 | 4.0% | -6.3% | 56.2µM* | -29.2% | 15.4%[57 µM] | 15.0%
CCC(C)C(=O)Nc1nnc(CCc2ccccc2)s1 (configuration not stated) | . | 70.8µM* | 9.9% | 33.2% | 4.1% | .
N#Cc1c(N2CCOCC2)nc(-c2ccco2)c2c1CCCC2 | . | 18.9% | 44.7µM* | 20.5% | 59.2% | 22.4µM*
O=C(COC(=O)C1CCN(c2ccc(C(F)(F)F)cn2)CC1)Nc1ccc(Cl)cc1 | -7.0% | 0.7% | . | 7.6% | 52.3% | 7.4%[0.501 µM]
COc1cc2c(cc1NC(=O)CN(C)Cc1ccc(OC)c(OC)c1)oc1ccccc12 | 5.5% | -28.4% | -5.5% | -8.1% | 23.5% | ?
COc1ccccc1NC(=O)CSc1nnc(Cc2cccs2)n1C | . | -12.8% | . | -10.1% | 27.8% | -41.4%[59 µM]
COc1ccccc1C1/C(=C(/O)c2ccc(C)cc2)C(=O)C(=O)N1CC(C)O (configuration not stated) | -11.8% | -36.0% | 19.7% | -7.0% | 13.4% | -34.4%[59 µM]
COc1ccc(CN2CCNC(=O)C2CC(=O)N(C)CC2CCOCC2)cc1C (configuration not stated) | 3.7% | -16.7% | 14.0% | -23.5% | 29.2% | 79.4µM*
Cc1ccc([N+](=O)[O-])cc1S(=O)(=O)Nc1ccc(C(=O)N2CCN(C(=O)c3ccco3)CC2)cc1 | . | 79.4µM* | . | ? | -12.5% | -11.3%[2.33 µM]
CCC/C=C1/CCCOC(C(=O)NCc2ccc(C)o2)(C(F)(F)F)C1 (configuration not stated) | 4.9% | -10.0% | 56.2µM* | . | 24.3% | .
SMILES | TDP1 block | JMJD2A Tudor | Sfp inh | BAZ2B block | HP1b binding inh | G9a block
O=C(CSCCSCC(=O)c1ccco1)c1ccco1 | ? | . | 44.7µM* | ? | . | 10µM*
O=C(c1ccc([N+](=O)[O-])cc1)n1nc(-c2ccccc2)nc1NCc1ccccc1 | -4.8% | ? | -1.7% | -25.8% | ? | .
CC1(C)Cc2c(c(N3CCOCC3)nc3snc(N)c23)CO1 | 3.2% | -7.9% | -1.9% | 7.4% | 7.4% | 12.3%
Clc1ccccc1/C=N/N1CCN(Cc2ccccc2)CC1 | . | 56.2µM* | -10.1% | 44.7µM* | -27.8% | 24.0%[0.501 µM]
O=C(COC(=O)/C=C/c1cccc(Cl)c1)NC(=O)NCc1ccccc1 | 2.2% | 4.1% | . | -4.6% | 39.4% | 5.5%[12.7 µM]
O=C(CSc1nc2c([nH]c3ccccc32)c(=O)n1-c1ccccc1)Nc1ccc2c(c1)OCO2 | 2.2% | -12.9% | . | -6.8% | 19.1%[57 µM] | -1.2%[59 µM]
Cc1ccc(N2C(=O)C(Cc3ccc(O)cc3)NC2=S)cc1C (configuration not stated) | 1.9% | -11.4% | 4.7% | -6.8% | 41.7% | 19.2%
COC(=O)c1c(NC(=O)CCCC(=O)O)sc2c1CCC2 | -10.9% | -1.9% | 15.2% | -33.8% | 6.7% | 32.8%[2.33 µM]
CN1CCN(C2=C(Cl)C(=O)C(c3cnc(N4CCCCC4)s3)=C(Cl)C2=O)CC1 | 5.7% | 4.47µM* | -9.7% | 12.7% | ? | 8.9%[59 µM]
CC1(C)Cc2c(C#N)c(N3CCCC3)nc(-c3ccco3)c2CO1 | -1.2% | . | 17.8µM* | 26.4% | . | 35.5µM*
COc1ccccc1CNC(=O)COC(=O)/C=C/c1ccc(OC(F)F)c(OC)c1 | -2.5% | -14.4% | . | 1.5% | 35.7% | 2.8%[0.501 µM]
Cc1nc(NS(=O)(=O)c2ccccc2)sc1NC(=O)OCCN(C)C | -9.1% | -7.5%[11.4 µM] | 20µM* | -5.4% | 26.4% | ?
CCCOc1ccc(/C(O)=C2/C(=O)C(=O)N(c3ccccn3)C2c2ccc(OC)cc2)cc1C (configuration not stated) | . | -31.7% | 2.4% | -19.3% | 19.8%[57 µM] | ?
O=C(CNC(=O)c1ccccc1)N=Nc1c(O)[nH]c2ccc(Br)cc12 | 0.1% | -5.6% | 17.0% | -36.5% | 109.0% | -39.5%
CC1=C(C(=O)OC(C)C)C(c2ccc(Cl)cc2)n2c(s/c(=C\c3ccc(OCC(=O)O)cc3)c2=O)=N1 (configuration not stated) | . | ? | -2.6% | 44.7µM* | ? | ?
COc1cc(/C=C/C(=O)OCC(=O)Nc2oc(C)c3c(C)n[nH]c(=O)c23)ccc1OC(F)F | . | -6.9% | . | -0.2% | 58.0% | 14.1µM*
